Source: PubChem
Rtt109 Vps75 = C. albicans Rtt109 histone acetyltransferase inhibition | Q5AAJ8 | purified Rtt109/Vps75, ThioGlo CoA-SH fluorescence, 4 h | inhibition, % at 34.9 µM | 330,000 compounds, 0.16% hits | AID 540336;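 active = inhibition of at least 50% in every replicate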
Target sequence (Q5AAJ8 whole entry, looked up): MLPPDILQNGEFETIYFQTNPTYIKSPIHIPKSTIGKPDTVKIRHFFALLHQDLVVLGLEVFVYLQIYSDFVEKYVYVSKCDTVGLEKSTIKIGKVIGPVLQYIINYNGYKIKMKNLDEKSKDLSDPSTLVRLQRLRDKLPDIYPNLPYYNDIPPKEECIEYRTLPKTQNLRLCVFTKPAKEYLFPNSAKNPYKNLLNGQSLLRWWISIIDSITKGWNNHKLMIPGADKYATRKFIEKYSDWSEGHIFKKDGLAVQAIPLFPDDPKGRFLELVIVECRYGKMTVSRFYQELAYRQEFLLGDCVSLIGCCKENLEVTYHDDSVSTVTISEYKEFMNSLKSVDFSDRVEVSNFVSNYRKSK
WT yeast gro inh = growth inhibition of WT yeast, mitochondrial fusion screen; mitochondrial fusion phenotypic screen, WT strain; inhibition, % at 10 µM; 190,000 compounds, 2.1% hits; in the data active = inhibition above about 58%; tested in S. cerevisiae
SKKanGAS inh = blocks kanamycin growth of S. pyogenes SKKanGAS strain | BacTiter-Glo, 6 h | inhibition, % at 7.5 µM | 300,000 compounds, 1.3% hits | AID 1662;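 active = mean replicate score, as percent of positive control median, at least 50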;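 also: strain carries kanamycin resistance gene driven by streptokinase promoter and grows in 40 µg/ml kanamycin; loss of luminescence reflects streptokinase promoter inhibition or plain growth inhibition; 0% = median of DMSO wells and 100% = positive control at its reference dose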
Platelet DG rel = modulates dense granule release in human platelets; human platelet-rich plasma, SFLLRN dense granule ATP release, luminescence; 300,000 compounds, 0.22% hits; AID 1663; inhibition, %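 (compounds screened at 7.5 µM in platelet-rich plasma)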;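 active = mean replicate score, as percent of positive control, at or above 50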
PHOSPHO1 inh = inhibitors of human PHOSPHO1 phosphatase. Q8TCT1. recombinant PHOSPHO1, absorbance phosphatase assay. inhibition, % at 13.3 µM. 290,000 compounds, 1.1% hits; in the data active = inhibition above about 60%
TPT1 inhibitor = C. albicans TPT1 enzyme inhibition; 300,000 compounds, 0.81% hits; inhibition, % at 5 µM; recombinant caTPT1, FP RNA substrate dephosphorylation;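 active = inhibition above the mean of all tested compounds plus 3 SD, set per screening campaign, cut at about 24% in these data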;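 also: plate controls were DMSO alone for no effect and ferristatin control at 100 nM for full effect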
* marks the source's active call; other numbers are inactive results; · = no result shown; ! = not active in a repeat. This is a sample that favours compounds with a hit; in the whole collection about 3.9% have one here.

SMILES	Rtt109 Vps75	WT yeast gro inh	SKKanGAS inh	Platelet DG rel	PHOSPHO1 inh	TPT1 inhibitor
CC(C)C(c1nnnn1C1CCCC1)N1c2ccccc2CC1C (stereo not drawn)	-7.2	63.8*	-0.2	5.2	7.0	-5.6
COc1ccc(OC)c(/C=C2\S/C(=N/NC(=O)c3ccc4ccccc4c3)NC2=O)c1	-20.3	-1.6	106.4*	-3.4	-9.7	6.6
COc1ccc(OC)c(NC(=S)NCCC(c2ccccc2)c2ccccc2)c1	-4.7	·	12.5	7.8	·	-4.2
Nc1nc2ncc(CNc3ccc(C(=O)N[C@@H](CCC(=O)O)C(=O)O)cc3)nc2c(=O)[nH]1	-4.7	·	-0.2	-0.6	-18.0	-7.7
CC(C)N(C)C1=CC(=O)C(N(C)C(C)C)=CC1=O	-3.2	·	·	·	·	·
Cc1ccc(/C=C/c2nc3ccccc3c(=O)[nH]2)cc1	-16.7	·	-3.0	45.0	28.8	-3.6
Oc1nc(Nc2cccc(Cl)c2)sc1/C=C1\C=Nc2ccccc21	-2.0	78.5*	112.8*	-1.7	-36.4	2.0
O=C1/C(=C\c2cccc([N+](=O)[O-])c2O)SC(=S)N1Cc1ccccc1	-2.2	·	19.7	13.1	30.8	0.0
CCOC(=O)C1=C(CSc2nc(-c3ccccc3)ccc2C#N)OC(N)=C(C#N)C1c1cccnc1 (stereo not drawn)	-6.0	8.2	12.8	-10.0	79.9*	16.0
Cc1ccc(S(=O)(=O)/N=C(/NC(=S)Nc2ccccc2)c2ccccc2)cc1	13.5	-23.1	1.6	3.6	11.8	-0.8
Cc1c(C)n(-c2ccc(Cl)cc2)c2ncnc(N)c12	2.9	·	-0.7	1.7	22.8	-0.6
CC[C@]12c3[nH]c4ccc(OC)cc4c3CCN1C(=O)C(CC(=O)NCCCOC)C[C@@H]2C(=O)N1CCN(C(=O)c2ccco2)CC1 (stereo partly drawn)	9.1	·	·	·	·	·
O=C(Nc1ccccc1OC(F)F)c1cc2c(s1)CCC2	-10.6	6.4	-5.9	3.8	-6.0	3.7
NC(=O)NC(CC(=O)Nc1cccnc1)c1cccc(Br)c1 (stereo not drawn)	13.9	·	6.8	0.9	50.8	-2.7
O=C(COC(=O)c1n[nH]c(=O)c2ccccc12)Nc1cccc(S(=O)(=O)N2CCOCC2)c1	-6.6	·	·	·	·	·
COc1c(O)ccc(/C=C(\C#N)c2nc3ccccc3[nH]2)c1[N+](=O)[O-]	14.7	-6.1	54.6*	-10.3	18.5	5.3
O=C1NC(=S)S/C1=C\c1cc(Cl)cc(Cl)c1O	-2.2	·	·	·	·	·
COCC(C)n1c(SCc2ccc(OC)c(F)c2)nc2ccccc2c1=O (stereo not drawn)	-3.0	73.5*	20.4	-31.7	-11.2	·
CC(=O)C1=C(C)NC(SCC(=O)c2cc(Cl)ccc2Cl)=C(C#N)C1c1ccco1 (stereo not drawn)	24.1	·	38.7	2.2	77.8*	16.3
Oc1c(CN2CCCCC2)cc(Br)c2cccnc12	5.2	42.0	57.5*	-3.3	-42.6	-3.5
CCCSc1cc(N2CCCC2)nc(-c2ccccc2)n1	15.9	-10.1	51.9*	1.8	37.9	-0.3
COc1ccccc1CNC(=O)CN1C(=O)N(C)C2(CCCCC2)C1=O	-5.3	·	·	·	·	·
CC(=O)Nc1ccc(N=c2cc([N+](=O)[O-])cc(Cl)n2O)cc1	-1.1	·	7.6	-2.8	32.7	-5.5
COCCNS(=O)(=O)c1ccc2c(c1)C(=NO)c1cc(S(=O)(=O)NCCOC)ccc1-2	52.5*	·	5.9	14.5	43.2	2.6
O=C(O)c1ccc(NC(=S)NC(=O)c2cccc(COc3ccccc3)c2)cc1	-1.1	91.1*	58.1*	-2.0	20.8	-0.4
SMILES	Rtt109 Vps75	WT yeast gro inh	SKKanGAS inh	Platelet DG rel	PHOSPHO1 inh	TPT1 inhibitor
O=S(=O)(Cc1cc(NCc2ccccc2)nc(-c2ccccn2)n1)c1ccccc1	0.0	2.5	56.3*	-1.7	20.5	-10.1
COc1ccccc1C=C1SC(=S)NC1=O	13.2	·	·	·	·	·
Cc1cc(C(=O)N/N=C/c2ccc(C)s2)n[nH]1	-5.3	·	7.1	-6.9	-21.7	-2.2
O=C(Cc1ccccc1)c1ccc(O)cc1	1.1	·	·	·	·	·
Cc1nc(-c2ccccc2)sc1C(=O)NN	-11.6	-10.9	-5.9	-11.4	35.8	2.7
COc1cc(Br)cc(Br)c1OCC(=O)N/N=C/c1c(C)n(C)n(-c2ccccc2)c1=O	-3.3	·	·	·	26.5	·
